This note sets out measurements from publication PMC7862700, “An all-to-all approach to the identification of sequence-specific readers for epigenetic DNA modifications on cytosine”.

Assay in all cases: DAPPL (digital affinity profiling via proximity ligation, sequencing); 10 mM Tris-HCl pH 7.5, 50 mM NaCl, 1 mM DTT, 4% glycerol, room temperature, 30 min; GST-TFs on glutathione beads, 16-mer random dsDNA library, 0.1% formaldehyde crosslink after washing; high values mean tight binding
The target in one test is T1, FLI1 (Homo sapiens, UniProt Q01543 1-452).
T1 sequence: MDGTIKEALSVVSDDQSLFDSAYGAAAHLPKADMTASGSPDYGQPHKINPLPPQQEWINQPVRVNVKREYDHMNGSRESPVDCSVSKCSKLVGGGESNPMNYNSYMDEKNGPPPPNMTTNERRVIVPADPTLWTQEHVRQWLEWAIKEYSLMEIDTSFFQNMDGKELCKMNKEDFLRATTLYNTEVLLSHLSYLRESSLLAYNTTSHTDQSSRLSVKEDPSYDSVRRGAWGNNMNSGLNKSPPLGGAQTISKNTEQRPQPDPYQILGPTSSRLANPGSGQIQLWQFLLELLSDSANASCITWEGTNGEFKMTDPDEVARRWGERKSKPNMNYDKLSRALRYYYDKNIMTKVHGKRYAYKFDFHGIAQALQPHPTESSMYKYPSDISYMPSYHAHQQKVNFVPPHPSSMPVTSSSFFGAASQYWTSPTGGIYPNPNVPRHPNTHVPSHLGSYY
The conditions noted are these: protein: recombinant; tags: N-terminal GST; dsDNA, one strand shown. The method in brief: (§1)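 Each value of binding signal is a hexamer's read frequency for a factor divided by the same hexamer's frequency in the tag-only sample. Barcoded, bead-captured GST fusions of human transcription factors made in yeast were pooled with that sample and incubated with 200 nmole of a random double-stranded 16-mer DNA library in Tris/NaCl/DTT/glycerol buffer at room temperature for 30 min. Washing, 0.1% formaldehyde crosslinking, proximity ligation, PCR and Illumina NextSeq500 sequencing followed.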

The target in the next test is T2, ELK1 (Homo sapiens, UniProt P19419 1-428).
T2 sequence: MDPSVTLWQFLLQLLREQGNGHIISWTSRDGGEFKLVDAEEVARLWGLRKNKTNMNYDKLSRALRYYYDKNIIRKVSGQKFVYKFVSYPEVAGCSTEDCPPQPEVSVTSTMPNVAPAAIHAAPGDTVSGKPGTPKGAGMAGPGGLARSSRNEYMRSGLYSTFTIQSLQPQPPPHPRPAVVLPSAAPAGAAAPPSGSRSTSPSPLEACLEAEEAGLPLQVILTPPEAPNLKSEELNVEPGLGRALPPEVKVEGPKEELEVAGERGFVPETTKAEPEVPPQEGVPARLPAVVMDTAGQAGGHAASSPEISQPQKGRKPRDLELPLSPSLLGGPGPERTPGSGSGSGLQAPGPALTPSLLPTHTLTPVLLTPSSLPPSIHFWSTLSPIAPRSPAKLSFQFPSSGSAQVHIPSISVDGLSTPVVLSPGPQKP
The conditions noted are these: protein: recombinant; tags: N-terminal GST; dsDNA, one strand shown. In outline: as §1

In a further test the target is T3, GABPA (Homo sapiens, UniProt Q06546 1-454).
T3 sequence: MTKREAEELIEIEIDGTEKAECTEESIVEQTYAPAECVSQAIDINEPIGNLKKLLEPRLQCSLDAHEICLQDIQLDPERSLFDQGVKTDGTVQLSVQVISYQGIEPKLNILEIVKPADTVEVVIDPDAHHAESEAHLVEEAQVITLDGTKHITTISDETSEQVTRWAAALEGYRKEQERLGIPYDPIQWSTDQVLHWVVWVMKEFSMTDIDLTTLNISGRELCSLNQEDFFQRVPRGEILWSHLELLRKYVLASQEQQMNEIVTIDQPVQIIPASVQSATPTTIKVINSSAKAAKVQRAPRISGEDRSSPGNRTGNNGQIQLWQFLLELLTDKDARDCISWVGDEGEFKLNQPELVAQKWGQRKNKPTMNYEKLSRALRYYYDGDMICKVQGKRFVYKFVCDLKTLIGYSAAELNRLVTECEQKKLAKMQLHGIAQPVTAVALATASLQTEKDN
The note with it: protein: recombinant; tags: N-terminal GST; dsDNA, one strand shown. The method in brief: as §1

Another test addresses T4, ERG (Homo sapiens, UniProt P11308 1-479).
T4 sequence: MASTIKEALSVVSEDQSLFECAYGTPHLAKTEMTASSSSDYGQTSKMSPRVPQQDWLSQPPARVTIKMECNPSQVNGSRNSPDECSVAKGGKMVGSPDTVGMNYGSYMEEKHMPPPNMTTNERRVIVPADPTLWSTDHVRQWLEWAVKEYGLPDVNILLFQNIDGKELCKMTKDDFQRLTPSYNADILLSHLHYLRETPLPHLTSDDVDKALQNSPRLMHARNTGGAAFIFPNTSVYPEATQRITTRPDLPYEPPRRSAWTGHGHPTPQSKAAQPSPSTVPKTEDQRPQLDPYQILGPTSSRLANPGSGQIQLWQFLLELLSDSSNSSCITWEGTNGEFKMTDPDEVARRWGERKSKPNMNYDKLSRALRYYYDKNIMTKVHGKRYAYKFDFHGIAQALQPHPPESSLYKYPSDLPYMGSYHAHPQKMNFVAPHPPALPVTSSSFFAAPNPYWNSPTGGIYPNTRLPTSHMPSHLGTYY
The conditions noted are these: protein: recombinant; tags: N-terminal GST; dsDNA, one strand shown. In outline:
as §1

Another test concerns the target ELF1 (Homo sapiens, UniProt P32519 1-619). The conditions noted are these: protein: recombinant; tags: N-terminal GST; dsDNA, one strand shown. In outline:
as §1

A further test concerns the target T5, EHF (Homo sapiens, UniProt Q9NZC4 1-300).
T5 sequence: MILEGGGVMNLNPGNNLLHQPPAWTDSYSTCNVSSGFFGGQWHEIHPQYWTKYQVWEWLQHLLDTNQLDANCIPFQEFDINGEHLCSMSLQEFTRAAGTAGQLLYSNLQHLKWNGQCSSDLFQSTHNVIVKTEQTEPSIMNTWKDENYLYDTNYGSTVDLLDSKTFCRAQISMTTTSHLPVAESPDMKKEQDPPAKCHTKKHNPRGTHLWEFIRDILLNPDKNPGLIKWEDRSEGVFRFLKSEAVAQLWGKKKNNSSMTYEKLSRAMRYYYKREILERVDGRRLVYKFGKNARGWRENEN
The note with it: protein: recombinant; tags: N-terminal GST; dsDNA, one strand shown. In outline:
as §1

Another test has as its target SPI1 (Homo sapiens, UniProt P17947 1-270). The note with it: protein: recombinant; tags: N-terminal GST; dsDNA, one strand shown. The method in brief: as §1
Another test concerns the target SPIB (Homo sapiens, UniProt Q01892 1-262). The note with it: protein: recombinant; tags: N-terminal GST; dsDNA, one strand shown. In outline:
as §1

The target in another test is T6, ELK3 (Homo sapiens, UniProt P41970 1-407).
T6 sequence: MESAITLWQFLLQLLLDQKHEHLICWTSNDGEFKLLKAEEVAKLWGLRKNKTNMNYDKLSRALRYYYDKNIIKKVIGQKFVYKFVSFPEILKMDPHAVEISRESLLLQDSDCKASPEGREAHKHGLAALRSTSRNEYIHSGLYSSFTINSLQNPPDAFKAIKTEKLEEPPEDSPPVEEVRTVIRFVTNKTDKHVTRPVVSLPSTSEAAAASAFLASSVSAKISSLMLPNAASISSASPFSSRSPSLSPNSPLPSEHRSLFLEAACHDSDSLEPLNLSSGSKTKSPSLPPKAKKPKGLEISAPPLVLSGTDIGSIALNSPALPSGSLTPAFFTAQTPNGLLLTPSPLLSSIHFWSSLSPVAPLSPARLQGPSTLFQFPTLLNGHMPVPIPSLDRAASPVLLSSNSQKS
The note with it: protein: recombinant; tags: N-terminal GST; dsDNA, one strand shown. The method in brief:
as §1

In the next test the target is T7, FEV (Homo sapiens, UniProt Q99581 1-238).
T7 sequence: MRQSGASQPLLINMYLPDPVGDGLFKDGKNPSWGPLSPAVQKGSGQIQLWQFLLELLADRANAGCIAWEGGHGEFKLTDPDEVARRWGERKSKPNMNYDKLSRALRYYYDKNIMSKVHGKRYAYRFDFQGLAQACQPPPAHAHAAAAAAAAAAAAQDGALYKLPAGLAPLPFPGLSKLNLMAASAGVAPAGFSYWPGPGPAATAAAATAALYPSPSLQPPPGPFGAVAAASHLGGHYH
The note with it: protein: recombinant; tags: N-terminal GST; dsDNA, one strand shown. In outline:
as §1

The target in a further test is ETV5 (Homo sapiens, UniProt P41161 1-510). The conditions noted are these: protein: recombinant; tags: N-terminal GST; dsDNA, one strand shown. The method in brief:
as §1

A further test addresses HSF1 (Homo sapiens, UniProt Q00613 1-529). The note with it: protein: recombinant; tags: N-terminal GST; chain copies: 3; dsDNA, one strand shown. The method in brief:
as §1

A further test has as its target T8, SPIC (Homo sapiens, UniProt Q8N5J4 1-248).
T8 sequence: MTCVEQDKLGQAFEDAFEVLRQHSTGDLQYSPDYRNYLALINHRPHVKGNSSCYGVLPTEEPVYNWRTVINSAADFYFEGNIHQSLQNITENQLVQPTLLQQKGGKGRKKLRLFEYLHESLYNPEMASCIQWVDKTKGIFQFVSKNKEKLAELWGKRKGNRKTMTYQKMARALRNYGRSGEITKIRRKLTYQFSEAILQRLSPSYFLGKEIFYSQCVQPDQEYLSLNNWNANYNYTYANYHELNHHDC
The note with it: protein: recombinant; tags: N-terminal GST; dsDNA, one strand shown. In outline: as §1

Another test has as its target ELF4 (Homo sapiens, UniProt Q99607 1-663). The note with it: protein: recombinant; tags: N-terminal GST; dsDNA, one strand shown. In outline: as §1
For a further test, the target named is T9, ELK4 (Homo sapiens, UniProt P28324-2 1-405).
T9 sequence: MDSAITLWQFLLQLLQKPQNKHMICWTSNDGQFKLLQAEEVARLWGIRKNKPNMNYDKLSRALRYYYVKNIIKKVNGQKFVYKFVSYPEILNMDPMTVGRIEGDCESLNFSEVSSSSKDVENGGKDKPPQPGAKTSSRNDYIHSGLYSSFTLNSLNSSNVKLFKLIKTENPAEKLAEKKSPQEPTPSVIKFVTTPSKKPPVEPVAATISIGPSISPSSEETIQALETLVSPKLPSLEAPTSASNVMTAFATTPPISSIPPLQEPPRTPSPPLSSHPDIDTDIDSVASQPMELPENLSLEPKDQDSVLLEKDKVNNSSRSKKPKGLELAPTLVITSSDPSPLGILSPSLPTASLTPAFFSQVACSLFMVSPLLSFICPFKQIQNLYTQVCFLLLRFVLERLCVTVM
The note with it: protein: recombinant; tags: N-terminal GST; dsDNA, one strand shown. In outline:
as §1

A further test concerns the target T10, ETV2 (Homo sapiens, UniProt O00321 1-342).
T10 sequence: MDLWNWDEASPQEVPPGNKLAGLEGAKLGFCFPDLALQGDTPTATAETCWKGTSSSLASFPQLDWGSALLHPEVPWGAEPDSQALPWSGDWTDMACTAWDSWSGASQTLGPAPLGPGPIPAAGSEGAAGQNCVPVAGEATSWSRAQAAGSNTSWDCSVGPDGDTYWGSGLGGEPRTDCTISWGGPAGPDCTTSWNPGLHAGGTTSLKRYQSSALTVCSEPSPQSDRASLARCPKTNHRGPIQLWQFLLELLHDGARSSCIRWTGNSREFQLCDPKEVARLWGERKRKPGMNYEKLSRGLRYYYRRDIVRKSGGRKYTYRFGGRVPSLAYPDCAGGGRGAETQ
The conditions noted are these: protein: recombinant; tags: N-terminal GST; dsDNA, one strand shown. The method in brief:
as §1

The target of the next test is T11, ELF3 (Homo sapiens, UniProt P78545 1-371).
T11 sequence: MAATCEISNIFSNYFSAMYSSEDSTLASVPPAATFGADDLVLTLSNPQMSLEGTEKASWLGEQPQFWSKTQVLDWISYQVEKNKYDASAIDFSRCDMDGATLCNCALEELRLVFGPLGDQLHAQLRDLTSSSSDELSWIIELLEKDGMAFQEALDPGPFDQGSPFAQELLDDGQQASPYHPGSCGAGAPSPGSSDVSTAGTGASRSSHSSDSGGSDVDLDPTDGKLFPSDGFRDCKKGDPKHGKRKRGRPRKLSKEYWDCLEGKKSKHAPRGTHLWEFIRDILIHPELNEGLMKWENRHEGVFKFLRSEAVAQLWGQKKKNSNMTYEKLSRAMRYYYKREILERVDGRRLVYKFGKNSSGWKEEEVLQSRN
The note with it: protein: recombinant; tags: N-terminal GST; dsDNA, one strand shown. The method in brief:
as §1

The target in a further test is CRX (Homo sapiens, UniProt O43186 1-299). The conditions noted are these: protein: recombinant; tags: N-terminal GST; dsDNA, one strand shown. The method in brief:
as §1

For the next test, the target named is ETV1 (Homo sapiens, UniProt P50549 1-477). The note with it: protein: recombinant; tags: N-terminal GST; dsDNA, one strand shown. In outline:
as §1

ELF1, sequence (P32519 whole entry): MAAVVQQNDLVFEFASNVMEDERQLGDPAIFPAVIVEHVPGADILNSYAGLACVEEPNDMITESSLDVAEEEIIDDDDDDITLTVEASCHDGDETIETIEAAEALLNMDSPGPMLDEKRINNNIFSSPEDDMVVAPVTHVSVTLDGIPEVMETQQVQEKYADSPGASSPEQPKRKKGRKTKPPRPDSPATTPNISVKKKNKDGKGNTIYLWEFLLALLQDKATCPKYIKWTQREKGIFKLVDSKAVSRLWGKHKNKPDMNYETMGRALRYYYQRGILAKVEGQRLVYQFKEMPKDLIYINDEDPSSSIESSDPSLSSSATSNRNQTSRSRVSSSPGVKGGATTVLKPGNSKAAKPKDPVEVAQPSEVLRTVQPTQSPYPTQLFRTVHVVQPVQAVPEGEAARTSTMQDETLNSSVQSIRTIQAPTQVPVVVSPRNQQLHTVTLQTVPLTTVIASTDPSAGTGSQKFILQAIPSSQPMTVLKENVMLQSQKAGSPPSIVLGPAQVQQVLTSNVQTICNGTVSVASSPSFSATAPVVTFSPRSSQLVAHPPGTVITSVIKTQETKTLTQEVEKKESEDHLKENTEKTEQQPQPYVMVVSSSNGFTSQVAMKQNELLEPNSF
ETV5, sequence (P41161 whole entry): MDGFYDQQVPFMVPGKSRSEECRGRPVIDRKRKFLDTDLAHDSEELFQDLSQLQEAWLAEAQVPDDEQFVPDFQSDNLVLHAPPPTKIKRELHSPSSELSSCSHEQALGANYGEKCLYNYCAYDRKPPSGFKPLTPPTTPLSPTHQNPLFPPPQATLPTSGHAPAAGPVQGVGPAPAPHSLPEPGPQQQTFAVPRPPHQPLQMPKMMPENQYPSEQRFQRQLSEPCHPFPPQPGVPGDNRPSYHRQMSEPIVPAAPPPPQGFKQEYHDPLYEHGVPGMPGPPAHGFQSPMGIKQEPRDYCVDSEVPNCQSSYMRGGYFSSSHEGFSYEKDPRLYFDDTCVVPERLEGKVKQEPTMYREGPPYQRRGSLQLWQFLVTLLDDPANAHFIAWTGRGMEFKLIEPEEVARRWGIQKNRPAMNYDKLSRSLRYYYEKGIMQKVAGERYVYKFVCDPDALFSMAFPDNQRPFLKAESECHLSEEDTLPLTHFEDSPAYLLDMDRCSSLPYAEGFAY
CRX, sequence (O43186 whole entry): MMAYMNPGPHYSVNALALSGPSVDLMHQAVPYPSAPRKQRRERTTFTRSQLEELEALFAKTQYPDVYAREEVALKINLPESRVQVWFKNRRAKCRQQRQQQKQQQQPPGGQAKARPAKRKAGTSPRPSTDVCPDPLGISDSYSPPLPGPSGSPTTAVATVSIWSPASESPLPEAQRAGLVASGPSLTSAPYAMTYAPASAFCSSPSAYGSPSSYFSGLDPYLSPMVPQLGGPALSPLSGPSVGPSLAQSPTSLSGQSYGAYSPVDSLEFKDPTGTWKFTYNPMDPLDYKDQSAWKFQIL
HSF1, sequence (Q00613 whole entry): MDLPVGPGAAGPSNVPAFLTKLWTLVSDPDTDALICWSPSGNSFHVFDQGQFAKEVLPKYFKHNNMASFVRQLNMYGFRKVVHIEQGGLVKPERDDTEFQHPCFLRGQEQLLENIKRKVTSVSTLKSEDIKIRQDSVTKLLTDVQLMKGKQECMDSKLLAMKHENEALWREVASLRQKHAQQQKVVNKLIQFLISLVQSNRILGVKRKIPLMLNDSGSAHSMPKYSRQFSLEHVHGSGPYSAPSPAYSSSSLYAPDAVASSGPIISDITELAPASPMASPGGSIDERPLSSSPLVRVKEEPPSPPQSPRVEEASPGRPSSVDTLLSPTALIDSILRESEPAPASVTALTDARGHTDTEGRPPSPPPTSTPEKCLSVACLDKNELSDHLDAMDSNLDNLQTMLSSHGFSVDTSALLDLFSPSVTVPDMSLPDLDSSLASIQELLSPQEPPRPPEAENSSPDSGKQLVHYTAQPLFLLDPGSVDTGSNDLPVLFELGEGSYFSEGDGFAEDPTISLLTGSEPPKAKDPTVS
ELF4, sequence (Q99607 whole entry): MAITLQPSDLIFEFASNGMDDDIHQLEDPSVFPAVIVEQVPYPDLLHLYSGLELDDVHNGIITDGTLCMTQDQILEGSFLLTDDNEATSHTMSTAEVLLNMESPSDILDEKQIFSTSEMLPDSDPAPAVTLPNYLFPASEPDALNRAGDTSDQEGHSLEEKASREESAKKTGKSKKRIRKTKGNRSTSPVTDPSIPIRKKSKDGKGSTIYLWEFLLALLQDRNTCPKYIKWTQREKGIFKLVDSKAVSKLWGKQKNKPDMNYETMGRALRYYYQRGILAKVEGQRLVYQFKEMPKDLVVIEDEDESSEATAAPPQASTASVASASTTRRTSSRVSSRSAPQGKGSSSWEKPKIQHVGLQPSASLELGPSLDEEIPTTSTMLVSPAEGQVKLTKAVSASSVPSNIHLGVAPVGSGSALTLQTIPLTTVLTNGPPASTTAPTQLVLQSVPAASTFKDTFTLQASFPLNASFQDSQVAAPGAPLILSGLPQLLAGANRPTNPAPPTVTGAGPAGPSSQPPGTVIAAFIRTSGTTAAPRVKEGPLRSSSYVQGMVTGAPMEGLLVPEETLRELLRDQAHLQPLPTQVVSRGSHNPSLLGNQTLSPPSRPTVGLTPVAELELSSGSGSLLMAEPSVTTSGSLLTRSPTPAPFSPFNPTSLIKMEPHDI
ETV1, sequence (P50549 whole entry): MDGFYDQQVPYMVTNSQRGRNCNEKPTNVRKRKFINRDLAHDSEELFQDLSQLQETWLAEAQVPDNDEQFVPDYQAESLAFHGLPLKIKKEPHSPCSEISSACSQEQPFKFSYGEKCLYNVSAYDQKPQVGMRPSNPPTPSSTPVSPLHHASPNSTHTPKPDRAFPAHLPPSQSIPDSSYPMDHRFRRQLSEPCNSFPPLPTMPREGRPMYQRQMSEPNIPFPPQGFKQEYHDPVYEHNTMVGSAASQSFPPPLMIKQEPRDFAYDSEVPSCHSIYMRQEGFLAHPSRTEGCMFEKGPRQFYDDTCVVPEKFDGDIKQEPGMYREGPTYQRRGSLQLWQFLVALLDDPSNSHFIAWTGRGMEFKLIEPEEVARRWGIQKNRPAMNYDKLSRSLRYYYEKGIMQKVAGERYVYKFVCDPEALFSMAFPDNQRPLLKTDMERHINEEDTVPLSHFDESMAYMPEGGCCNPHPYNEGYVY
SPIB, sequence (Q01892 whole entry): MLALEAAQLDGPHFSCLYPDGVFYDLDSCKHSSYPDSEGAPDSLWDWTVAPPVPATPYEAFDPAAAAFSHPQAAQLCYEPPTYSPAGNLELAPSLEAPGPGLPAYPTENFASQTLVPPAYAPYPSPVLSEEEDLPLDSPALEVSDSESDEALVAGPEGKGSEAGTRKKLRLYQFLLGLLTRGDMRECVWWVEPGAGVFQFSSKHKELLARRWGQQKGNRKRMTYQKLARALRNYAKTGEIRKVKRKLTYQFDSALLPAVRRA

For CATGCT, the binding signal with FLI1 was 1.33 fold enrichment (6-mer frequency, TF over GST control); in the test with ELK1, 1.2 fold enrichment (6-mer frequency, TF over GST control); with GABPA it was 1.21 fold enrichment (6-mer frequency, TF over GST control); with ERG it was 1.23 fold enrichment (6-mer frequency, TF over GST control); with ELF1 it was 1.23 fold enrichment (6-mer frequency, TF over GST control); with EHF, 1.24 fold enrichment (6-mer frequency, TF over GST control). The binding signal with SPI1 is 1.11 fold enrichment (6-mer frequency, TF over GST control); in the test with SPIB, 1.25 fold enrichment (6-mer frequency, TF over GST control); with ELK3, 1.3 fold enrichment (6-mer frequency, TF over GST control); with FEV it was 1.22 fold enrichment (6-mer frequency, TF over GST control); with ETV5 it was 1.13 fold enrichment (6-mer frequency, TF over GST control); with HSF1 it was 1.13 fold enrichment (6-mer frequency, TF over GST control). Besides, the binding signal with SPIC is 1.34 fold enrichment (6-mer frequency, TF over GST control); with ELF4, 1.15 fold enrichment (6-mer frequency, TF over GST control); in the test with ELK4, 1.3 fold enrichment (6-mer frequency, TF over GST control); with ETV2 it was 1.35 fold enrichment (6-mer frequency, TF over GST control); with ELF3, 1.27 fold enrichment (6-mer frequency, TF over GST control); in the test with CRX, 1.1 fold enrichment (6-mer frequency, TF over GST control). In addition, the binding signal with ETV1 is 1.19 fold enrichment (6-mer frequency, TF over GST control).
